# Results as given in PubChem BioAssay (EPA / NIEHS).
# Activity calls are given as the source filed them. Rule for the calls: active = hit-call score of the fitted dose curve at least 0.9, where 1 is the maximum; inactive = score below 0.9. *1 amine or outer side, *2 acyl side, *3 side chain or, on linkers, in order; H or OH if unused. Where a SMILES comes first, the peptide text is derived from it. Bridges are numbered along the chain shown (N, C = ends). Roman numbers before positions name the chains, in order. [ ]: non-standard residue; d: D form. Actinocin(9to1) = Cc1c2oc3c(C)ccc(C(=O)[*:1])c3nc-2c(C(=O)[*:2])c(N)c1=O; NMeV = CN[C@H](C(=O)O)C(C)C; Sar = CNCC(=O)O
# Experiment: CCTE_Deisenroth_DEVTOX-GLR_Endo_CellCount: Viability Assessment in CCTE's DevTox GLR-Endo Assay, Deisenroth Lab (AID 2284420)
# Experimental: CCTE_Deisenroth_DEVTOX-GLR_Endo assay is a cell-based, multiplex-readout assay that uses RUES2-GLR, a human pluripotent cell line, with measurements taken at 48 hours after chemical dosing in a 384-well microplateCCTE_Deisenroth_DEVTOX-GLR_Endo_CellCount is 1 of 4 assay components calculated from the CCTE_Deisenroth_DEVTOX-GLR_Endo assay and it measures cell count. Using fluorescent nuclear staining, loss-of-signal activity can be used to understand changes in cell viability with fluorescent microscopy. It is designed to make measurements of nuclei counts as a surrogate for cell number, as detected with optical fluorescence microscopy by Perkin Elmer Harmony nuclei detection algorithm. To generalize the intended target to other relatable targets, this assay component is annotated to the cell cycle intended target family, where the subfamily is cytotoxicity.Data from the assay component CCTE_Deisenroth_DEVTOX-GLR_Endo_CellCount was analyzed as 1 assay endpoint. The endpoint the percent change in cell count relative to the 0.2% DMSO control in the CCTE_Deisenroth_DEVTOX-GLR_Endo assay. Furthermore, this assay endpoint can be referred to as a primary readout, because this assay has produced multiple assay endpoints where this one serves as a measure of cytotoxicity.
# All assay protocols are aligned to the DevTox GLR-Endo assay workflow. Cells are seeded into 384-well microplates for 24 hours prior to initiating differentiation in defined media for a total duration of 48 hours. A total of two chemical exposures are administered in 24-hour intervals during the 48-hour differentiation period. At the assay termination point, cells are fixed and stained with a fluorescent dye demarcating the nucleus. High-content imaging is used to acquire brightfield and fluorescent channel images across 5 fields per well. Cell identification and mean biomarker fluorescence intensities are calculated with image analysis software to determine the total cell counts for viability assessment and the biomarker expression frequency for each lineage-dependent assay. A typical experimental design tests a 10-point concentration series (1 nM - 200 uM) for 28 compounds in single technical replicate. Assay plate controls include non-differentiated pluripotent cells (baseline control), lineage-specific differentiated cells (differentiation control), and DMSO solvent exposed differentiated cells (solvent control). Experiments typically comprise a minimum of four experimental replicates (n=4).
row,SMILES,AC50
1,Cc1nc(Nc2ncc(C(=O)Nc3c(C)cccc3Cl)s2)cc(N2CCN(CCO)CC2)n1,0.0574 µM (active)
2,COc1cc2ncnc(Nc3ccc(F)c(Cl)c3)c2cc1OCCCN1CCOCC1,6.57 µM (active)
3,CNC(=O)c1cc(Oc2ccc(NC(=O)Nc3ccc(Cl)c(C(F)(F)F)c3)cc2)ccn1,1.08 µM (active)
4,Cc1nc2sccn2c(=O)c1CCN1CCC(=C(c2ccc(F)cc2)c2ccc(F)cc2)CC1,9.15 µM (active)
5,O=C1Cc2cc(CCN3CCN(c4nsc5ccccc45)CC3)c(Cl)cc2N1,3.31 µM (active)
6,COc1cc2c(Nc3ccc(Br)cc3F)ncnc2cc1OCC1CCN(C)CC1,4.46 µM (active)
7,CC1=C(/C=C/C(C)=C/C=C/C(C)=C\C(=O)O)C(C)(C)CCC1,10.7 µM (active)
8,O=c1[nH]c(=O)n([C@H]2C[C@H](O)[C@@H](CO)O2)cc1Br,10.2 µM (active)
9,Cc1ccc(NC(=O)c2ccc(CN3CCN(C)CC3)cc2)cc1Nc1nccc(-c2cccnc2)n1,15.8 µM (active)
10,Nc1cccc2c1CN(C1CCC(=O)NC1=O)C2=O (stereo not given),0.132 µM (active)
11,O=C(c1ccc(F)cc1)C1CCN(CCn2c(=O)[nH]c3ccccc3c2=O)CC1,58.4 µM (active)
12,CCN(CC)CCNC(=O)c1c(C)[nH]c(/C=C2\C(=O)Nc3ccc(F)cc32)c1C,1.62 µM (active)
13,"Cc1c2oc3c(C)ccc(C(=O)N[C@@H]4C(=O)N[C@H](C(C)C)C(=O)N5CCC[C@H]5C(=O)N(C)CC(=O)N(C)[C@@H](C(C)C)C(=O)O[C@@H]4C)c3nc-2c(C(=O)N[C@@H]2C(=O)N[C@H](C(C)C)C(=O)N3CCC[C@H]3C(=O)N(C)CC(=O)N(C)[C@@H](C(C)C)C(=O)O[C@@H]2C)c(N)c1=O (I: T[dV]P[Sar][NMeV] / II: T[dV]P[Sar][NMeV]; ester I:1-I:C, II:1-II:C; linker I:N-II:N via Actinocin(9to1))",1.48e-05 µM (active)
14,CN1CCN2c3ccccc3Cc3ccccc3C2C1 (stereo not given),36.4 µM (active)
15,CCCCCN=C(N)N/N=C/c1c[nH]c2ccc(OC)cc12,5.15 µM (active)
